PubChem BioAssay (NCATS)
A number with no mark means an inactive call. Unless noted, calls follow the shape of the dose curve; as a rule, active = well fitted curve in either direction with a large enough effect (not every such curve was filed as active); inconclusive = small, poorly fitted or top-dose-only effect, or another doubt; inactive = flat fitted curve, though single readings scatter. Results filed as inconclusive are left out. Starred links: 1 amine or outer side, 2 acyl side, 3 side chain; linkers in the order of their positions; H or OH if unused. Positions of bridges follow the written chain, without caps; N, C: chain ends. Bridge positions count the residues as written; N and C are the ends. Non-standard residues stand in square brackets, D forms with d. Square brackets hold non-standard residues; d marks the D form. Residues, ends and D or L forms follow the SMILES beside them. Peptide text beside a SMILES is read from it. * marks the point of attachment. *: point of attachment. Ileψ(thiazoline)Cys = CC[C@H](C)[C@H](N)C1=N[C@H](C(=O)*)CS1; X1 = NC1=N[C@@H](O)C[C@@H]([C@@H](N[*:1])C(=O)[*:2])N1; ΔAla(Z-3-ureido) = NC(=O)N/C=C(\N)C(=O)O; d(aIle) = CC[C@H](C)[C@@H](N)C(=O)O; β3hOrn = NCCC[C@H](N)CC(=O)*; dOrn = NCCC[C@@H](N)C(=O)O; Dap = NC[C@H](N)C(=O)O

biological target: Glucocorticoid receptor (Homo sapiens) (UniProt P04150); experiment: GR-EFC Redistribution (AID 451; calls by dose curve; also: potency is read from the fitted curve at half-maximal effect); settings: CHO-K1 GR-EFC translocation, beta-gal luminescence, 2 h
Sequence (P04150 whole entry, looked up, the tested form may be a part): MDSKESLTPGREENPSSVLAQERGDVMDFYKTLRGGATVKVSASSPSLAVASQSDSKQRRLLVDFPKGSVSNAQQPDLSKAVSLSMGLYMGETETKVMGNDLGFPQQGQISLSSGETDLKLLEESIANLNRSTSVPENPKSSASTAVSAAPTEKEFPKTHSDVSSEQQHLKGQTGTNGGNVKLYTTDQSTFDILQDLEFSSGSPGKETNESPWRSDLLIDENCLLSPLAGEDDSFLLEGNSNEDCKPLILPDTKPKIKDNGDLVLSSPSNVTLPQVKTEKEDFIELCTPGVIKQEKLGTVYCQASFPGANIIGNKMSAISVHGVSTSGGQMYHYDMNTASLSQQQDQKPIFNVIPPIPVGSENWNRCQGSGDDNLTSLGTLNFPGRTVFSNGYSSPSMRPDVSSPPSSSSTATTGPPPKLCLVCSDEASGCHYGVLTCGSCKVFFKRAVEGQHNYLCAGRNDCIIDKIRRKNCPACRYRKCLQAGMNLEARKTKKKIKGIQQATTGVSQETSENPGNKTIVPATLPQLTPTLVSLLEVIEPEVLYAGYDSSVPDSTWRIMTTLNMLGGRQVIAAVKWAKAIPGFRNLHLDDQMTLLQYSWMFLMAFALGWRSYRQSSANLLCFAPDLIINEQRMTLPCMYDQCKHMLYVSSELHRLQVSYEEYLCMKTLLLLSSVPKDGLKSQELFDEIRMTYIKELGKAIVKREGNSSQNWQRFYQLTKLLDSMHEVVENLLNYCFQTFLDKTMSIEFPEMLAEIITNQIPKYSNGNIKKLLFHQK
Method in brief: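 Translocation of GR-ED fusion to nuclear EA restores b-gal, read by luminescence after 1 h room-temperature detection. Engineered CHO-K1 biosensor cells, 1,000/well, exposed 2 h at 37 C to titrations up to 46 uM final.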

SMILES	Potency
C=CCO[C@@H](Cn1ccnc1)c1ccc(Cl)cc1Cl	> 20.6 µM
CN(C/C=C\c1ccccc1)Cc1cccc2ccccc12	> 20.6 µM
CCN(CCCCOC(=O)c1ccc(OC)c(OC)c1)[C@@H](C)Cc1ccc(OC)cc1	> 20.6 µM
CC1(C)[C@@H](OC(=O)CCC(=O)O)CC[C@@]2(C)[C@H]1CC[C@@]1(C)[C@H]2C(=O)C=C2[C@H]3C[C@](C)(C(=O)O)CC[C@]3(C)CC[C@@]21C	> 20.6 µM
C#C[C@@]1(OC(C)=O)CC[C@@H]2[C@@H]3CCC4=C[C@@H](OC(C)=O)CC[C@H]4[C@H]3CC[C@]21C	> 20.6 µM
Cc1ccsc1/C=C\C1=NCCCN1C	> 20.6 µM
Cc1cccc(CN2CCN([C@@H](c3ccccc3)c3ccc(Cl)cc3)CC2)c1	> 20.6 µM
C[C@@H]1[C@H]2CC[C@@H]3[C@@H]4CC=C5C[C@@H](N(C)C)CC[C@]5(C)[C@@H]4CC[C@@]32CN1C	> 20.6 µM
COc1ccc(CNc2ncncc2-c2ccccc2CN(C)C)c(OC)c1	> 46 µM
Nc1nc(=S)c2ncn([C@H]3O[C@@H](CO)[C@@H](O)[C@@H]3O)c2[nH]1	> 20.6 µM
C#C[C@]1(O)CC[C@@H]2[C@H]3CCC4=CCCC[C@@H]4[C@@H]3CC[C@@]21C	> 20.6 µM
O=C(c1cc(C(F)(F)F)cc(C(F)(F)F)c1)N1CCC[C@@]2(CCN(c3ccccn3)C2)C1	> 46 µM
O=C(O)[C@@H](O)[C@@H](O)[C@@H](O[C@H]1O[C@@H](CO)[C@@H](O)[C@@H](O)[C@@H]1O)[C@@H](O)CO	> 20.6 µM
CN1CCC2(CC1)CCN(C(=O)c1ccncc1)CC2	> 46 µM
CN(C)CCO[C@@H](c1ccc(Cl)cc1)c1ccccn1	> 20.6 µM
CC(=O)O[C@H]1C[C@H]2CC[C@@H]3[C@@H](CC[C@]4(C)[C@H](OC(C)=O)[C@H]([N+]5(C)CCCCC5)C[C@@H]34)[C@]2(C)C[C@H]1[N+]1(C)CCCCC1	> 20.6 µM
Clc1ccc([C@H](Cn2ccnc2)OCc2c(Cl)cccc2Cl)c(Cl)c1	> 20.6 µM
C[C@@H](CNC1CCCCC1)OC(=O)c1ccccc1	> 20.6 µM
CC[N+]1(C)[C@@H]2CC[C@H]1CC(OC(=O)[C@H]1CC[C@@](C(=O)OC3C[C@H]4CC[C@@H](C3)[N+]4(C)CC)(c3ccccc3)c3ccccc31)C2 (stereo partly drawn)	> 20.6 µM

biological target: Mitogen-activated protein kinase 10 (Mus musculus) (UniProt Q61831); experiment: JNK3 AlphaScreen Assay (AID 530); settings: JNK3 lysate, c-Jun phosphorylation; series mostly up to 25.6 µM; activity change, negative = inhibition: at the top concentration;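 also: kinase came from lysate of stimulated human HepG2 cells; signal reports phosphorylation of biotinylated GST-cJun 1-79 at Ser73 with 10 µM ATP; % is scaled to controls: 0 for no effect and ±100 for the full control effect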
Method in brief: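 Kinase buffer: 20 mM Tris-HCl pH 7.6, 10 mM MgCl2, 1 mM DTT, 0.1 mM Na3VO4, 0.01% Tween-20; ATP 10 uM. Substrate biotin-GST-cJun(1-79), enzyme from activated HepG2 lysates. Detection by Ser73 phospho-antibody AlphaScreen.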

SMILES	activity change, negative = inhibition
CC[C@]1(c2ccccc2)NC(=O)N(C)C1=O	9.24%
CN1CCO[C@H](c2ccccc2)c2ccccc2C1	-0.806%
C[C@H](CCC(=O)O)[C@H]1CC[C@@H]2[C@@H]3[C@@H](O)C[C@H]4C[C@@H](O)CC[C@@]4(C)[C@H]3CC[C@@]21C	-2.02%
C=CCO[C@@H](Cn1ccnc1)c1ccc(Cl)cc1Cl	-6.41%
CN(C/C=C\c1ccccc1)Cc1cccc2ccccc12	7.2%
CC(C)(CO)[C@H](O)C(=O)NCCC(=O)O	1.41%
C[N+]1(C)CC[C@@H](OC(=O)[C@@](O)(c2ccccc2)C2CCCC2)C1	-1.63%
CCN(CCCCOC(=O)c1ccc(OC)c(OC)c1)[C@@H](C)Cc1ccc(OC)cc1	-1.75%
O=C(O)c1cc2ccccc2c(Cc2cc3ccccc3c(C(=O)O)c2O)c1O (tested in a mixture with another compound)	-3.8%
C[C@H](NCCC(c1ccccc1)c1ccccc1)c1ccccc1	-2.14%
CCC(=O)OCC(=O)[C@@]1(OC(=O)CC)[C@H](C)C[C@@H]2[C@@H]3[C@H]([C@@H](O)C[C@@]21C)[C@]1(C)C=CC(=O)C=C1C[C@@H]3Cl	-3.19%
C[C@H](C(=O)O)c1cccc(Oc2ccccc2)c1	-0.408%
NCCC[C@H](N)CC(=O)N[C@H]1CNC(=O)[C@@H]([C@@H]2C[C@H](O)N=C(N)N2)NC(=O)/C(=C/NC(N)=O)NC(=O)[C@@H](CO)NC(=O)[C@@H](CO)NC1=O (β3hOrn-[Dap][dS][dS][ΔAla(Z-3-ureido)][X1]; lactam 1-C)	10.9%
CC1(C)[C@@H](OC(=O)CCC(=O)O)CC[C@@]2(C)[C@H]1CC[C@@]1(C)[C@H]2C(=O)C=C2[C@H]3C[C@](C)(C(=O)O)CC[C@]3(C)CC[C@@]21C	0.657%
CCOC(=O)O[C@@H](C)OC(=O)[C@@H]1N2C(=O)[C@@H](NC(=O)[C@@H](N)c3ccccc3)[C@H]2SC1(C)C	0.542%
C#C[C@@]1(OC(C)=O)CC[C@@H]2[C@@H]3CCC4=C[C@@H](OC(C)=O)CC[C@H]4[C@H]3CC[C@]21C	-5.33%
Cc1ccsc1/C=C\C1=NCCCN1C	5.17%
Cc1cccc(CN2CCN([C@@H](c3ccccc3)c3ccc(Cl)cc3)CC2)c1	-10.7%
C[C@@H]1[C@H]2CC[C@@H]3[C@@H]4CC=C5C[C@@H](N(C)C)CC[C@]5(C)[C@@H]4CC[C@@]32CN1C	-0.531%
COc1ccc(CNc2ncncc2-c2ccccc2CN(C)C)c(OC)c1	8.44% [at 57.1 µM]

SMILES	activity change, negative = inhibition
Nc1nc(=S)c2ncn([C@H]3O[C@@H](CO)[C@@H](O)[C@@H]3O)c2[nH]1	-3.02%
C#C[C@]1(O)CC[C@@H]2[C@H]3CCC4=CCCC[C@@H]4[C@@H]3CC[C@@]21C	0.844%
O=C(c1cc(C(F)(F)F)cc(C(F)(F)F)c1)N1CCC[C@@]2(CCN(c3ccccn3)C2)C1	-5.11% [at 57.1 µM]
CC[C@H](C)[C@H](N)C1=N[C@H](C(=O)N[C@@H](CC(C)C)C(=O)N[C@@H](CCC(=O)O)C(=O)N[C@@H](C(=O)N[C@H]2CCCCNC(=O)[C@@H](CC(N)=O)NC(=O)[C@@H](CC(=O)O)NC(=O)[C@@H](Cc3cnc[nH]3)NC(=O)[C@@H](Cc3ccccc3)NC(=O)[C@@H]([C@@H](C)CC)NC(=O)[C@@H](CCCN)NC2=O)[C@@H](C)CC)CS1 ({Ileψ(thiazoline)Cys}-LE[d(aIle)]K[dOrn][d(aIle)][dF][dH][dD][dN]; lactam 4-C)	-3.04%
CC1(C)S[C@@H]2[C@H](NC(=O)[C@@H](N)c3ccc(O)cc3)C(=O)N2[C@H]1C(=O)O	1.34%
C[C@H](CCC(=O)O)[C@H]1CC[C@@H]2[C@H]3[C@@H](CC[C@@]21C)[C@]1(C)CC[C@H](O)C[C@@H]1C[C@@H]3O	10.8%
O=C(O)[C@@H](O)[C@@H](O)[C@@H](O[C@H]1O[C@@H](CO)[C@@H](O)[C@@H](O)[C@@H]1O)[C@@H](O)CO	2.92%
O=C(N[C@@H](CO)[C@@H](O)c1ccc([N+](=O)[O-])cc1)C(Cl)Cl	-3.52%
CN1CCC2(CC1)CCN(C(=O)c1ccncc1)CC2	0.904% [at 57.1 µM]
CN(C)CCO[C@@H](c1ccc(Cl)cc1)c1ccccn1	-4.72%
O=C(O)COCCN1CCN([C@@H](c2ccccc2)c2ccc(Cl)cc2)CC1	2.73%
CC(=O)O[C@H]1C[C@H]2CC[C@@H]3[C@@H](CC[C@]4(C)[C@H](OC(C)=O)[C@H]([N+]5(C)CCCCC5)C[C@@H]34)[C@]2(C)C[C@H]1[N+]1(C)CCCCC1	-4%
CCN(CC)CCOC(=O)[C@@H](Cc1cccc2ccccc12)C[C@@H]1CCCO1	4.57%
Clc1ccc([C@H](Cn2ccnc2)OCc2c(Cl)cccc2Cl)c(Cl)c1	-11.8%
C[C@@H](CNC1CCCCC1)OC(=O)c1ccccc1	-6.66%
CC[C@H](CO)NCCN[C@@H](CC)CO	0.484%
CC[N+]1(C)[C@@H]2CC[C@H]1CC(OC(=O)[C@H]1CC[C@@](C(=O)OC3C[C@H]4CC[C@@H](C3)[N+]4(C)CC)(c3ccccc3)c3ccccc31)C2 (stereo partly drawn)	0.335%
C[C@@]12C=CC(=O)C=C1CC[C@H]1[C@H]3CC[C@](O)(C(=O)CO)[C@]3(C)CC(=O)[C@@H]12	-3.83%
CO[C@@H]1C=CO[C@]2(C)Oc3c(C)c(O)c4c(O)c(c(C=NN5CCN(C)CC5)c(O)c4c3C2=O)NC(=O)C(C)=CC=C[C@H](C)[C@H](O)[C@H](C)[C@H](O)[C@H](C)[C@H](OC(C)=O)[C@H]1C	-20.1%
